# IL-1B inflam inh: inhibitors of inflammasome signaling (IL-1 beta secretion); actives 4.7% (n = 360,000); THP-1 LPS/ATP IL-1B secretion, AlphaLISA, 16 h; active compounds read low; activity change, % at 57.5 µM; AID 743279; in the data active means activity change below about -50%; inconclusive means mostly about -30% to -49%; further: on the % scale 0 is the no-effect control and ±100 the full control effect
#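 Secreted IL-1B measured by AlphaLISA bead assay after 16 h compound exposure of THP-1 cells; compounds (final up to 57.5 uM) added 1 h before LPS (250 ng/mL) and ATP (1.25 mM) stimulation; lower signal means less secretion.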
# TDP1 cell noCPT: qHTS for Inhibitors of human tyrosyl-DNA phosphodiesterase 1 (TDP1): qHTS in cells in absence of CPT. DT40 Tdp1-/- hTDP1 cells, no CPT, ATP luminescence, 48 h. Potency, µM (series often up to 46.2 µM), inactives show at the top dose activity change, negative = growth inhibition, actives largely listed as inhibitors. actives 15% (n = 420,000). AID 686978, 2013; further: potency means the concentration at half of the fitted maximal effect; on the % scale 0 is the no-effect control and ±100 the full control effect; nearly all actives have a fitted effect of over 55% in size
#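 Compound effects on proliferation are scored in DT40 Tdp1-/-;hTDP1 cells in the absence of CPT. ATP levels (CellTiter-Glo luminescence) are recorded after a ≥48 hr, 37 °C incubation.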
# TDP1 block: blocks human tyrosyl-DNA phosphodiesterase 1; Q9NUW8; recombinant TDP1, AlphaScreen DNA substrate cleavage; Potency, µM (doses to about 130 µM), for the others: at the top dose activity change, negative = inhibition, usual class: inhibitors; actives 0.28% (n = 350,000); AID 485290; further: potency means the concentration at half of the fitted maximal effect; on the % scale 0 is the no-effect control and ±100 the full control effect; nearly all actives have a fitted effect of over 40% in size
# Target sequence (Q9NUW8 whole entry, looked up): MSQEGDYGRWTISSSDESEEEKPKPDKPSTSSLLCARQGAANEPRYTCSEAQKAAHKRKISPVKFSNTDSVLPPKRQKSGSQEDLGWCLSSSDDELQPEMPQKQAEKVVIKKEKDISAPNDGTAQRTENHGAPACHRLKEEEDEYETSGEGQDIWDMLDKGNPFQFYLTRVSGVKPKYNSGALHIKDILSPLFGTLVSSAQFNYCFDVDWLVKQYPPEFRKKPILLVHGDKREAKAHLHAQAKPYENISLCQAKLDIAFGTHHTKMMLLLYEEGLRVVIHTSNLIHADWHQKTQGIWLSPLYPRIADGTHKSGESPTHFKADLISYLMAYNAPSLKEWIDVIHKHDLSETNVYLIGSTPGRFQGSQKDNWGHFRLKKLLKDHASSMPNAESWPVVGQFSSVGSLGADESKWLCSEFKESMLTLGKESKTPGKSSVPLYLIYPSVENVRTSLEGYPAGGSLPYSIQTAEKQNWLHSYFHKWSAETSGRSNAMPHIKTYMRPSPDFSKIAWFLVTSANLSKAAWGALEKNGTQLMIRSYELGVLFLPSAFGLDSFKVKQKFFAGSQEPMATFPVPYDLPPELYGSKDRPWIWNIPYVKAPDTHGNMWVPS
#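 Enzyme-compound mixtures sat 15 min at room temperature, followed by a 5 min reaction with 15 nM final substrate and 10 min with AlphaScreen beads. Recombinant human Tdp1 was used at 1 nM final.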
# HepG2 tox: HepG2 cytotoxicity, counter-screen for TGF-b inhibitors; HepG2 CAGA-GFP viability, ATP luminescence, 18 h; Potency, µM (series often up to 46.1 µM), inactives show top-dose activity change, negative = cytotoxicity, actives largely listed as cytotoxic; actives 0.76% (n = 410,000); AID 588856; further: potency means the concentration at half of the fitted maximal effect
#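 HepG2 CAGA-GFP cells (1000/well, DMEM with 1% FBS) received compound, then TGF-beta at 500 pg/mL final, and were incubated 18 hours at 37 degrees C. Viability was read by CellTiter-Glo luminescence. Media-only wells were set as complete cell-killing and DMSO as no toxicity.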
# TGFb inhibitor: inhibitors of TGF-b signaling | Potency, µM (doses to about 46.1 µM), inactives show top-dose activity, negative = inhibition, actives largely listed as inhibitors | actives 1.2% (n = 410,000) | HepG2 CAGA-GFP TGF-b/SMAD3 reporter, GFP fluorescence, 18 h; TGF-beta stimulated, 500 pg/mL final | AID 588855; further: potency means the concentration at half of the fitted maximal effect; on the % scale 0 is the no-effect control and ±100 the full control effect; nearly all actives have a fitted effect of over 65% in size
#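 Inhibition of TGF-beta-driven CAGA-GFP reporter expression in HEPG2 cells is measured by cellular GFP fluorescence after 18 h stimulation with 500 pg/mL recombinant TGF-beta in 1% FBS medium at 37 degrees C.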
# DT40 TDP1 CPT: growth inhibition of DT40 Tdp1-/-;hTDP1 cells with camptothecin (screen for TDP1 inhibitors); chicken DT40 Tdp1-/-;hTDP1 cells + 20 nM CPT, ATP luminescence, 48 h; Potency, µM (doses to about 46.2 µM), without a hit: top-dose activity change, negative = growth inhibition, most hits filed as inhibitors; actives 12% (n = 420,000); AID 686979; further: potency means the concentration at half of the fitted maximal effect; on the % scale 0 is the no-effect control and ±100 the full control effect; nearly all actives have a fitted effect of over 55% in size
#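 Chicken DT40 Tdp1-/- cells stably complemented with human TDP1 were seeded at 400 cells/well in medium containing 20 nM camptothecin, exposed to pin-transferred compounds, and grown at 37 °C for at least 48 hr. Viability was read as ATP luminescence.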
# * = called active by the depositor; u = inconclusive; x = no result given; [ ] = dose if it differs, or a comment. Sampled rows, rich in hits. Any-hit rate of the full collection: about 19%. Unless noted, the call rests on the fitted dose curve; in most records, active means well fitted curve in the direction sought with a large enough effect; inconclusive means small, poorly fitted or top-dose-only effect, or another doubt; inactive means no such curve, though single readings can be large; an effect the other way counts as inactive or inconclusive.
SMILES,IL-1B inflam inh,TDP1 cell noCPT,TDP1 block,HepG2 tox,TGFb inhibitor,DT40 TDP1 CPT
COc1ccc(N=C2S/C(=C\c3ccc(Cl)c([N+](=O)[O-])c3)C(=O)N2CCN(C)C)cc1,-61*,16µM*,x,-133%,u,21µM*
CCCCCCN1C[C@H](n2cc(COC(=O)c3ccccc3)nn2)[C@@H](O)C[C@@H]1c1ccccc1,24,23µM*,x,-93%,u,u
COc1ccc(C)cc1NC(=O)CSc1nc2ccccc2nc1N1CC(C)OC(C)C1 (stereo not drawn),5,26µM*,x,-14%,0%,23µM*
CCOC(=O)Cc1csc(Nc2c(C)n(C)n(-c3ccccc3)c2=O)n1,25,-13%,1%,-6%,25%,-10%
O=C(O)C(Cc1ccc2c(c1)oc1ccccc12)NCP(=O)(O)O (stereo not drawn),x,x,6%,x,x,x
COc1ccc(C(C)(NC(C)=O)c2nc(-c3cccc(C(F)(F)F)c3)cs2)cc1 (stereo not drawn),-10,u,x,-31%,u,u
O=C(/C=C/c1ccccc1)NC1CCSC1=O (stereo not drawn),-1,-15%,0%,8%,0%,-15%
Cc1ccc(-c2nn(CC(=O)N3CCOCC3)c(=O)c3ccccc23)cc1S(=O)(=O)N(C)C,-1,-12%,4%,-37%,-5%,0%
O=C(NCCCN1CCCCC1)c1[nH]c2ccccc2c1Sc1ccc(Cl)cc1,x,21µM*,6%,13µM*,u,21µM*
Cc1ccnc2nc(NC(=O)c3ccccc3Cl)nn12,x,2%,2%,2%,u,0%
CCOC(=O)c1ccc(NC(=O)c2c(-c3c(F)cccc3Cl)noc2C)cc1,x,u,x,-9%,20%,u
CC(C)c1ccc(CC(=O)N2CCC2(C)C(=O)Nc2cccc(C#N)c2)cc1 (stereo not drawn),-25,16µM*,x,-41%,-42%,u
COc1ccc(OCCC(=O)OCC(=O)NCc2ccco2)cc1,6,u,x,18%,0%,21µM*
COc1ccc(NC(=O)CCS(=O)(=O)c2ccc(Br)s2)cc1,27,u,x,6%,2%,u
CC(C)c1nc(SCC(=O)Nc2ccc(N3CCOCC3)cc2)c2ccccc2n1,0,u,3%,-9%,-1%,15µM*
O=C(N[C@@H](Cc1c[nH]c2ccccc12)C(=O)O)C1CCN(S(=O)(=O)c2cccs2)CC1,7,18%,x,-4%,-1%,-4%
CCN(C(=O)CCc1nc(-c2ccccc2F)no1)c1cc(OC)ccc1OC,-12,u,-1%,-3%,-11%,23µM*
COc1cccc(C2=NOC(C(=O)NCc3ccc(F)cc3)C2)c1 (stereo not drawn),0,18µM*,0%,-16%,-47%,12µM*
COc1cc(CNCCSc2nnnn2C)ccc1OCc1ccccc1C,x,u,2%,3%,-10%,16µM*
Cc1cccc(NC(=S)/N=C(\N)Nc2nc(C)c3ccccc3n2)c1,-27,u,-4%,-29%,u,18µM*
CC(C)C[C@@H](CNCC(=O)[C@H](CC(C)C)NC(=O)c1[nH]cnc1C(=O)N[C@@H](C)CN)NC(=O)c1nc[nH]c1C(=O)N[C@@H](CC(=O)O)C(=O)O,-55*,-3%,x,-1%,-10%,-16%
COc1cc(NC(C)=O)ccc1NC(=O)c1cc2ccccc2o1,-4,u,x,4%,5%,u
CCOc1ccccc1NC(=O)CCc1c(C)nn(-c2ccc(N3CCOCC3)nn2)c1C,x,u,5%,-7%,4%,u
O=C(COc1ccccc1F)Nc1ccc2nc(SCC(=O)N3CCOCC3)sc2c1,x,12µM*,2%,-24%,-18%,18µM*
Cc1cc(=O)[nH]c(NN=C2C3CC4CC(C3)CC2C4)n1,30,17%,0%,-1%,-2%,-4%
SMILES,IL-1B inflam inh,TDP1 cell noCPT,TDP1 block,HepG2 tox,TGFb inhibitor,DT40 TDP1 CPT
CCOc1ccccc1NC(=O)c1cc(S(=O)(=O)N2CCOCC2)cn1C,x,-2%,-4%,-14%,2%,5%
Cc1ccc(S(=O)(=O)Nc2cc3c(C(=O)OCc4ccccc4)c(C)oc3c3ccccc23)c(C)c1,x,u,x,-29%,-19%,u
COc1ccc(CCc2ccnc3ccccc23)cc1,-62*,21µM*,x,-16%,0%,u
COC(=O)C1=C(C)NC(C)=C(C(=O)OCCN2CCN(C(c3ccccc3)c3ccccc3)CC2)C1c1cccc([N+](=O)[O-])c1 (stereo not drawn),x,4.7µM*,x,x,x,6.7µM*
O=C(O)[C@H]1O[C@@H](Oc2ccc3ccc(=O)oc3c2)[C@H](O)[C@@H](O)[C@@H]1O,x,x,2%,x,x,x
COc1cccc(NC(=O)CSc2nc3c(oc4ccccc43)c(=O)[nH]2)c1,-1,23µM*,-1%,-11%,0%,-15%
O=C(CCl)NCCNC(=O)c1cc(OCC(F)(F)F)ccc1OCC(F)(F)F,-60*,u,6%,-19%,-5%,u

# High-throughput results as filed in PubChem BioAssay.
